Gal4-VP16 FLuc: VP16 counterscreen qHTS for inhibitors of ROR gamma transcriptional activity; Drosophila S2 Gal4-VP16 UAS-luciferase, luminescence, 20 h; Potency, µM (titrated, usually from 53.6 µM), without a hit: at the top dose activity, negative = inhibition, hits mostly inhibitors; 3.5% of 310,000 active; AID 2546, 2010;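 note: Gal4-VP16 expression switched on by copper sulfate through the metallothionein promoter; nearly all actives have a fitted effect of over 50% in size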
KinaseGlo FLuc: Counterscreen for Luciferase (Kinase-Glo TM) Inhibition. Luciferin 4-monooxygenase (Photuris pensylvanica), Q27757. Kinase-Glo luciferase, ATP luminescence, 8 min. Potency, µM (titrated, usually from 38.3 µM), inactives show at the top dose activity change, negative = inhibition, actives largely listed as inhibitors. 0.28% of 200,000 active. AID 1379, 2008; note: nearly all actives have a fitted effect of over 60% in size
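Luminescence was the read-out, taken after 8-minute incubation at ambient temperature. Luciferase turned over luciferin with 10 uM ATP in imidazole pH 7.2 buffer containing KCl, MgCl2, Tween 20 and BSA.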
RORg inh: qHTS for inhibitors of ROR gamma transcriptional activity. Nuclear receptor ROR-gamma (Mus musculus), P51450. Drosophila S2 Gal4-RORgamma UAS-luciferase reporter, 20 h. Potency, µM (titrated, usually from 53.6 µM), for inactives: at the top dose activity change, negative = inhibition, usual class: inhibitors. 5.4% of 310,000 active. AID 2551, 2010; note: nearly all actives have a fitted effect of over 60% in size
Target sequence (P51450 whole entry, looked up, the tested form may be a part): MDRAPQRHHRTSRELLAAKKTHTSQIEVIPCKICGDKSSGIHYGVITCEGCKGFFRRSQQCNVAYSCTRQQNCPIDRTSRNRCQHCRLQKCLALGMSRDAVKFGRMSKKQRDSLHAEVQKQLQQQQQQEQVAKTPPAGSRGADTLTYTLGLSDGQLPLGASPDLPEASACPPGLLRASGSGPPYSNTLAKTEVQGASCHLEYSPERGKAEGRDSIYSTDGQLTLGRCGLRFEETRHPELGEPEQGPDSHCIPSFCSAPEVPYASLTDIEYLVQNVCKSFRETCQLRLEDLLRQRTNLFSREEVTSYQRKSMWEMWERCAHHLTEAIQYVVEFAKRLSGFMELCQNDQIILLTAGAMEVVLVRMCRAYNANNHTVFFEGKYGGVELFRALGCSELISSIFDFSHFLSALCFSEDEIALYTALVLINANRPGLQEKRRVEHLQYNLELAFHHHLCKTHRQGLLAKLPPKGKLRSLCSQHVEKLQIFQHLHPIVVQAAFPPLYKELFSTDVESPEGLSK
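Drosophila S2 cells stably expressing Gal4-DBD/mouse RORγ fusion under metallothionein promoter plus UAS-luciferase; compound 1 h, then 700 uM CuSO4 induction for 20 h at ambient temperature; inhibition read as reduced luminescence.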
Starred values were filed as active, the others as inactive; [ ] = another dose, or the depositor's remark. The list is not random: actives were taken first. Their share in the collection is about 6.2%. Calls come from the whole dose curve; as a rule, active = well fitted curve in the direction sought with a large enough effect; inconclusive = small, poorly fitted or top-dose-only effect, or another doubt; inactive = no such curve, though single readings can be large; an effect the other way counts as inactive or inconclusive. % is set by controls: 0 for no effect and ±100 for the full control effect; potency is the fitted concentration of half-maximal effect.

What do the screens show for `Cc1ccc(-n2ncc3c(NNC(=O)c4ccco4)ncnc32)c(C)c1`?
Gal4-VP16 FLuc: inconclusive; KinaseGlo FLuc: 2.7%; RORg inh: 11.2µM*

Results for O=C(CN1CCN(Cc2cccc(Cl)c2)C1=O)NCc1ccccn1 ?
Gal4-VP16 FLuc: -0.5%; KinaseGlo FLuc: -1.1%; RORg inh: 4.9%

What do the screens show for `O=C(COc1ccc(Br)cc1Br)NC(=S)Nc1cccc(CO)c1`?
Gal4-VP16 FLuc: 8.91µM*; KinaseGlo FLuc: -2.2%; RORg inh: 1.41µM*

What do the screens show for `Cc1nn2c(NCCCn3ccnc3)cc(C(C)C)nc2c1-c1ccccc1`?
Gal4-VP16 FLuc: -15.4%; RORg inh: inconclusive

How did Cc1nnc(NC(=O)c2cc(S(=O)(=O)N3CCCCC3)ccc2Cl)s1 do in these assays?
Gal4-VP16 FLuc: 2.2%; RORg inh: -19.6%

Results for O=C1OC(c2cccs2)=N/C1=C\c1ccc(-c2cccc(Cl)c2)o1 ?
Gal4-VP16 FLuc: -20.5%; KinaseGlo FLuc: 0.0%; RORg inh: inconclusive

Results for COc1ccc(NC(=O)/C(Cl)=C(/Cl)S(=O)Cc2ccccc2)cn1 (stereo unspecified) ?
Gal4-VP16 FLuc: 1.12µM*; KinaseGlo FLuc: 19.4%; RORg inh: 1µM*

How did CCOc1ccc(-n2c(=O)c3sccc3n(Cc3ccc(C)cc3)c2=O)cc1 do in these assays?
Gal4-VP16 FLuc: -0.5%; KinaseGlo FLuc: 1.3%; RORg inh: 11.7%

How did O=C(CCc1ccccn1)N1CCCC(CNS(=O)(=O)c2cccs2)C1 (stereo unspecified) do in these assays?
Gal4-VP16 FLuc: -4.6%; KinaseGlo FLuc: -1.2%; RORg inh: 0.1%

Results for S=c1[nH]nc(-c2ccc(Cl)cc2)n1/N=C/C=C/c1ccco1 ?
Gal4-VP16 FLuc: -7.7%; RORg inh: inconclusive

What do the screens show for `O=C(NN=C1CCCC1)c1ccc(O)cc1`?
Gal4-VP16 FLuc: inconclusive; RORg inh: 11.2µM*

What do the screens show for `C=CCNC(=S)NCc1ccc(CNC(=S)NCC=C)cc1`?
Gal4-VP16 FLuc: -2.7%; KinaseGlo FLuc: 0.8%; RORg inh: 13.0%

How did CCN(CC)CC(=O)Nc1sc2c(c1C(=O)c1ccccc1OC)CCC2 do in these assays?
Gal4-VP16 FLuc: 10µM*; KinaseGlo FLuc: -0.6%; RORg inh: 3.98µM*

What do the screens show for `Cc1ccc(C(=O)NS(=O)(=O)c2ccc(N=NN(C)C)cc2)cc1`?
Gal4-VP16 FLuc: -3.5%; KinaseGlo FLuc: -2.4%; RORg inh: 8.1%

Results for Cc1cc(C)cc(-c2nc(-c3ccncc3)no2)c1 ?
Gal4-VP16 FLuc: -0.5%; KinaseGlo FLuc: -7.2%; RORg inh: inconclusive

Results for CC(C)CCOCC(O)CCC(=O)NNC(=S)Nc1ccccc1 (stereo unspecified) ?
Gal4-VP16 FLuc: inconclusive; KinaseGlo FLuc: 4.6%; RORg inh: 11.2µM*

What do the screens show for `CSc1nc(=S)cc(C)[nH]1`?
Gal4-VP16 FLuc: -5.8%; RORg inh: inconclusive

What do the screens show for `O=C(O)[C@@H]1[C@@H](C(=O)O)[C@@]23CCCC2=C2CC[C@@]3(C(=O)O)[C@@]3(C(=O)O)C[C@@]213`?
KinaseGlo FLuc: -4.5%[7.66 µM]

Results for O=C(N/N=C/c1ccccn1)c1[nH]c2ccc([N+](=O)[O-])cc2c1-c1ccccc1 ?
Gal4-VP16 FLuc: 1.8%[10 µM]; KinaseGlo FLuc: 2.1%; RORg inh: 5.01µM*

What do the screens show for `O=C(Nc1cccc(F)c1)c1ccc(Cn2cc([N+](=O)[O-])cn2)o1`?
Gal4-VP16 FLuc: 2.5%; KinaseGlo FLuc: 4.1%; RORg inh: 24.3%

How did Cc1ccc(C23CC4CC(CC(C(=O)N5CCN(C)CC5)(C4)C2)C3)cc1 do in these assays?
Gal4-VP16 FLuc: 0.5%; RORg inh: -2.2%

What do the screens show for `c1ccc(CSc2ccc(-c3cccnc3)nn2)cc1`?
Gal4-VP16 FLuc: -17.0%; KinaseGlo FLuc: -3.3%; RORg inh: 35.1%

Results for CCC(CC)c1nnc(NC(=O)[C@@H](NC(=O)c2cccc(C)c2)C(C)C)s1 ?
Gal4-VP16 FLuc: 15.8µM*; KinaseGlo FLuc: 2.0%; RORg inh: 20µM*

Results for CS(=O)(=O)c1nc(-c2ccc(F)cc2)cc(C(F)(F)F)n1 ?
Gal4-VP16 FLuc: 4.47µM*; KinaseGlo FLuc: -0.2%; RORg inh: 2.51µM*

How did CCCCc1nc2c(c3c1C[C@H](C)OC3)CN(C(=O)Cc1cccs1)CC2 do in these assays?
KinaseGlo FLuc: -2.6%[7.66 µM]

Results for CC(=O)N1CCN(c2nnc(-c3ccccc3)c3ccccc23)CC1 ?
Gal4-VP16 FLuc: 2.5%; RORg inh: 13.7%

What do the screens show for `CCOC(=O)c1cnn(-c2nc3sc4c(c3c(=O)[nH]2)CCCC4)c1N`?
Gal4-VP16 FLuc: 0.794µM*; KinaseGlo FLuc: -5.9%; RORg inh: 0.562µM*

What do the screens show for `CC1CCCC(NC(=S)NC(=O)c2ccccc2Br)C1C` (stereo unspecified)?
Gal4-VP16 FLuc: 5.01µM*; KinaseGlo FLuc: -3.5%; RORg inh: 2.51µM*

What do the screens show for `O=C(O)CSCc1ccc(Cl)cc1`?
Gal4-VP16 FLuc: 3.9%; KinaseGlo FLuc: -0.7%; RORg inh: -2.0%

Results for CCCCn1c(-c2ccc([N+](=O)[O-])cc2)n[nH]c1=S ?
Gal4-VP16 FLuc: 8.91µM*; RORg inh: 2.24µM*

What do the screens show for `COC(=O)[C@@]1(Cc2ccc(OC)cc2)[C@H]2c3cc(C(=O)N(C)C)n(Cc4ccccc4)c3C[C@H]2CN1C(=O)c1ccccc1`?
Gal4-VP16 FLuc: -3.2%; KinaseGlo FLuc: -1.8%; RORg inh: 24.1%

Results for O=C(CCN1CCOCC1)c1ccccc1 ?
Gal4-VP16 FLuc: -4.2%; KinaseGlo FLuc: 5.7%; RORg inh: inconclusive

How did CC1(C)CC(=O)C([C@H]2C3=C(CC(C)(C)CC3=O)Oc3ccccc32)C(=O)C1 do in these assays?
Gal4-VP16 FLuc: 0.3%; KinaseGlo FLuc: 1.3%; RORg inh: 17.7%

Results for O=C(Nc1cccc(C(F)(F)F)c1)Nc1ccc(N2CCCC2)c(S(=O)(=O)Nc2ccccc2Cl)c1 ?
Gal4-VP16 FLuc: 11.2µM*; KinaseGlo FLuc: -0.6%; RORg inh: inconclusive

What do the screens show for `O=C(NCCc1ccccc1)C(c1ccc(F)cc1)N(C(=O)c1csnn1)C1CC1` (stereo unspecified)?
Gal4-VP16 FLuc: 1.7%; RORg inh: 2.5%

Results for O=C(O)CCNc1ccccc1C(=O)O ?
KinaseGlo FLuc: -0.3%[7.66 µM]

Results for COc1cccc(CC2(CO)CCCN(Cc3ccc4c(c3)OCCO4)C2)c1 (stereo unspecified) ?
Gal4-VP16 FLuc: -0.7%; KinaseGlo FLuc: -0.3%; RORg inh: 6.5%

Results for Cc1cc(C)n(C(=O)c2c([N+](=O)[O-])c(C)nn2C)n1 ?
Gal4-VP16 FLuc: -13.4%; KinaseGlo FLuc: 3.4%; RORg inh: 26.2%

How did Cc1ccc(NC(=O)C2=C(O)c3sccc3N(C)S2(=O)=O)cc1 do in these assays?
Gal4-VP16 FLuc: -7.7%; KinaseGlo FLuc: 3.5%; RORg inh: 29.4%

What do the screens show for `O=C(Oc1ccccc1)n1c(=O)oc2ccc(Cl)cc21`?
KinaseGlo FLuc: 1.3%

What do the screens show for `CNC(=S)N/N=C/c1c(C)c(C(=O)c2ccc(F)cc2)n2ccccc12`?
Gal4-VP16 FLuc: 7.94µM*; RORg inh: 5.01µM*

What do the screens show for `CCCn1c(C)nc2c(N(CCOC)CCOC)nc(C)nc21`?
Gal4-VP16 FLuc: 16.5%; KinaseGlo FLuc: 1.2%; RORg inh: -25.0%
